Screens as filed in PubChem.
This is one part of a sample in which hits are shown more often than they occur.
ALOX12 inh: ALOX12 (human) lipoxygenase inhibition | P18054 | actives 1.1% (n = 580,000) | AID 1671190 | purified 12hLO, xylenol orange hydroperoxide absorbance | Potency, µM (series often up to 108 µM), without a hit: at the highest dose activity change, negative = inhibition, usual class: inhibitors; also: potency is read from the fitted curve at half-maximal effect
Target sequence (P18054 whole entry, looked up): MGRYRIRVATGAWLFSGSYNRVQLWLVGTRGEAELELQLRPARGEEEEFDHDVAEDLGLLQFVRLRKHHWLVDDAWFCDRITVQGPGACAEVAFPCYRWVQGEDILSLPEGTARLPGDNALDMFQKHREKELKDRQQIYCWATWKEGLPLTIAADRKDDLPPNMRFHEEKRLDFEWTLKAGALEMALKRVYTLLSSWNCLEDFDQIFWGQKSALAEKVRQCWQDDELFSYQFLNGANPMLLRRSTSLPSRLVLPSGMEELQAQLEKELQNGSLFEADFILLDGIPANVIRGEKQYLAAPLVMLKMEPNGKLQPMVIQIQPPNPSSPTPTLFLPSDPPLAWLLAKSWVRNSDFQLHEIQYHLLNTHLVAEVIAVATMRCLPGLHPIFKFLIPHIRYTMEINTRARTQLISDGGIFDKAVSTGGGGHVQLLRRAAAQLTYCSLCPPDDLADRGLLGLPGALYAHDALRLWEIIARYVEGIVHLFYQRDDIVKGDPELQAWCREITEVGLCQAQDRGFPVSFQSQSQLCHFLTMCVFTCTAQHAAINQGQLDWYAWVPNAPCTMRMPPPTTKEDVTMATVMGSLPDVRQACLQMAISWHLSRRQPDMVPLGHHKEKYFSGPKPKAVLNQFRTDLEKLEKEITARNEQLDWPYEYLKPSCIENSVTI
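Purified human 12hLO (150 nM final) in 25 mM Hepes, 0.01% Triton X-100, pH 7.0 was preincubated 15 min at room temperature with compound. Then 40 uM arachidonic acid was added, 30 min. Hydroperoxide was read by Fe-XO absorbance ratio 573/405 nm.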
DT40 TDP1 no CPT: qHTS for Inhibitors of human tyrosyl-DNA phosphodiesterase 1 (TDP1): qHTS in cells in absence of CPT; DT40 Tdp1-/- hTDP1 cells, no CPT, ATP luminescence, 48 h; Potency, µM (highest dose often 46.2 µM), inactives show at the top dose activity change, negative = growth inhibition, most hits filed as inhibitors; actives 15% (n = 420,000); also: potency is read from the fitted curve at half-maximal effect; nearly all actives have a fitted effect of over 55% in size
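Chicken DT40 Tdp1-/- cells stably complemented with human TDP1 were seeded at 400 cells/well with DMSO in place of 20 nM camptothecin. After compound pinning, cells grew at least 48 hr at 37 °C; viability read by CellTiter-Glo luminescence.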
DT40 TDP1 CPT: growth inhibition of DT40 Tdp1-/-;hTDP1 cells with camptothecin (screen for TDP1 inhibitors). chicken DT40 Tdp1-/-;hTDP1 cells + 20 nM CPT, ATP luminescence, 48 h. Potency, µM (top dose mostly 46.2 µM), for inactives: top-dose activity change, negative = growth inhibition, actives largely listed as inhibitors. actives 12% (n = 420,000); also: potency is read from the fitted curve at half-maximal effect; nearly all actives have a fitted effect of over 55% in size
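Cell growth measured by CellTiter-Glo luminescence after a minimum 48 h, 37 C compound exposure with 20 nM CPT in Tdp1-knockout DT40 cells stably expressing hTDP1, seeded 400/well; qHTS titration format.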
HT1080 IDH1KD tx: toxicity to HT-1080 IDH1 knockdown cells (counter line); actives 2% (n = 360,000); Potency, µM (doses to about 46.1 µM), without a hit: at the highest dose activity, negative = toxicity, hits mostly cytotoxic; AID 686971; HT-1080 IDH1 knockdown viability, ATP luminescence, 48 h;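 also: potency is read from the fitted curve at half-maximal effect; 0% = DMSO wells and -100% = cell-free medium wells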
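Assay cells: HT-1080 with IDH1 knockdown, 750 per well, RPMI/5% FBS. Exposure: 48 h at 37 °C following 2 h pre-incubation. Read: CellTiter-Glo luminescence; fitted concentration-response, curve class assigned.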
HT1080NT lethal: kills 2HG-producing HT-1080-NT fibrosarcoma cells. HT-1080-NT fibrosarcoma viability, CellTiter-Glo ATP luminescence, 48 h. Potency, µM (doses to about 46.1 µM), for inactives: at the highest dose activity, negative = less viability, usual class: cytotoxic. actives 1.6% (n = 360,000);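 also: NT is the 2HG producing partner of a matched IDH1 knockdown line; potency is read from the fitted curve at half-maximal effect; 0% = DMSO-treated cells and -100% = media-only wells without cells; nearly all actives have a fitted effect of over 55% in size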
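HT-1080-NT; 750 cells/well; 5% FBS RPMI; 48 h compound, 37 degrees C; CellTiter-Glo luminescence; curve fitting and curve-class assignment.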
IL-1B inflam inh: blocks inflammasome-driven IL-1 beta release; THP-1 LPS/ATP IL-1B secretion, AlphaLISA, 16 h; active compounds read low; activity change, % at 57.5 µM; actives 4.7% (n = 360,000); AID 743279; in the data active = activity change below about -50%; inconclusive = mostly about -30% to -49%
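THP-1 cells pretreated 1 hr with compounds (up to 57.5 uM final), then stimulated with LPS (250 ng/mL final) plus ATP (1.25 mM final); secreted IL-1B measured by AlphaLISA after 16 hr, decreased signal indicating inhibition.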
* marks the source's active call; other numbers are inactive results; ? = inconclusive; · = no result shown; ! = not confirmed by another sample; [ ] = remark or other dose. Unless noted, calls follow the shape of the dose curve; as a rule, active = well fitted curve in the direction sought with a large enough effect; inconclusive = small, poorly fitted or top-dose-only effect, or another doubt; inactive = no such curve, though single readings can be large; an effect the other way counts as inactive or inconclusive. Unless noted, % is scaled to controls: 0 for no effect and ±100 for the full control effect.

SMILES	ALOX12 inh	DT40 TDP1 no CPT	DT40 TDP1 CPT	HT1080 IDH1KD tx	HT1080NT lethal	IL-1B inflam inh
CCN(CC)CC(=O)Nc1ccc(Oc2ccc(NC(=O)CN(CC)CC)cc2)cc1	7%	-15%	1%	-10%	?	-58*
Fc1ccc(CN2CCC(N3CC(OCC4CC4)C34CCOCC4)CC2)c(F)c1 (stereo not given)	45%	·	·	·	·	·
c1csc(CSc2nc3ccccc3s2)c1	16%	-7%	-4%	0%	5%	2
COc1ccc2c(c1OC)C(=O)N1c3ccccc3C(=O)N(c3ccccc3)C21 (stereo not given)	192%	9.2µM*	12µM*	1%	-9%	-12
O=C(Nc1ccc(Cl)cc1)N1CCC(c2nc(-c3ccc(F)cc3)no2)CC1	-6%	11µM*	10µM*	?	?	?
Cc1ccccc1-c1nc2cc(NC(=O)/C=C/c3ccco3)ccc2o1	25µM*	·	·	·	·	·
CCOC(=O)c1c(C)[nH]c(CCC(=O)NCc2cc(Br)ccc2OC)c1C	?	18µM*	?	·	·	·
COc1ccc(-c2nc(C3CC3)nc3c2CCN(Cc2cccnc2)CC3)cc1	10%	·	·	·	·	·
COc1ccc2oc(=O)c(C(=O)N(C)C3CCCCC3)cc2c1	33%	·	·	·	·	·
COc1ccccc1NC(=O)CN1CCC(C(=O)c2ccc(F)cc2)CC1	0%	?	?	-4%	1%	17
COc1ccc(CCNC(=O)c2cc(-c3cc(C)ccc3O)n[nH]2)cc1OC	-8%	?	?	0%	-1%	?
CC(=O)c1ccc(Nc2cc(C)nc3nc(Cc4ccccc4)nn23)cc1	-11%	-17%	?	·	·	·
NC(=O)c1ccsc1NC(=O)c1ccc(S(=O)(=O)N2CCCc3ccccc32)cc1	-12%	18µM*	16µM*	-20%	-19%	0
C#CCCOC(=O)N1C2=NC(C(=O)OC)=C(C(=O)OC)[C@@H]3N(Cc4ccccc4)c4ccccc4[C@]23C[C@H]1C(=O)OC	·	?	16µM*	?	-8%	-30
COc1ccc(NS(=O)(=O)c2cccc(NC(=O)c3ccc(Cl)nc3)c2)cc1	-13%	3.3µM*	1.2µM*	6.5µM*	1.6µM*	-9
COc1ccc(C(CNC(=O)COc2cc(C)cc(C)c2)N2CCCCC2)cc1 (stereo not given)	5%	?	23µM*	·	·	·
CC(C)(C)OC(=O)N1CCC(c2c(C(=O)N3CCN(c4ncccn4)CC3)cnn2-c2ccc(F)cc2)CC1	-4%	-5%	-4%	·	·	·
CCCOc1ccc(C(=O)N(Cc2ccc(N(C)C)cc2)CC2CCCO2)cc1 (stereo not given)	-16%	?	?	·	·	·
C[C@@H]1[C@H]2CCCC[C@H]2CN(C(=O)OC(C)(C)C)[C@@H]1CC(=O)c1ccccc1	-4%	16µM*	?	-6%	-8%	12
CCOC(=O)c1c(C)[nH]c(C(=O)OC(C)C(=O)Nc2ccccc2OC)c1C (stereo not given)	14%	?	16µM*	?	-29%	-2
CC(C)c1ccc(S(=O)(=O)c2nnn3c2nc(N2CCC4(CC2)OCCO4)c2sccc23)cc1	15%	·	·	·	·	·
CCc1ccc(C2c3[nH]c4ccccc4c3CCN2C(=O)c2ccc(=O)n(C)n2)cc1 (stereo not given)	0%	?	?	?	-29%	30
COc1ccc(CC(=O)Nc2cccc(-c3nnc(-c4cccc(C)c4)o3)c2)cc1OC	?	23µM*	?	-22%	-1%	-6
Cc1c(F)cccc1NC(=O)CCCCCC1NC(=O)NC1C (stereo not given)	3%	-19%	1%	2%	5%	-97*
Cn1c(=O)c([N+](=O)[O-])c(-n2ccnc2)c2ccccc21	18%	4.1µM*	4.6µM*	26µM*	16µM*	-101*
SMILES	ALOX12 inh	DT40 TDP1 no CPT	DT40 TDP1 CPT	HT1080 IDH1KD tx	HT1080NT lethal	IL-1B inflam inh
CCn1nc(C)c(CNCc2cn[nH]c2-c2cc3ccccc3o2)c1C	3%	-26%	-29%	4%	-24%	9
CCN(CC)C(=O)c1ccc(-c2nnc(Nc3ccc(O)cc3)c3ccccc23)cc1	33%	?	-109%	10%	11%	-11
COc1ccc(-n2nc3ccc(N)cc3n2)cc1	?	?	16µM*	-4%	-2%	39
COc1ccc(Cn2cc(C(=O)c3ccc(F)cc3)c(=O)c3cc4c(cc32)OCCO4)cc1	-20%	?	?	·	·	·
CCCCCCCCCCOC(=O)Cn1c(COc2ccc(OC)cc2)[n+](C)c2ccccc21	·	2.6µM*	2.6µM*	13µM*	21µM*	-108*!
CCOC(=O)C1CCN(S(=O)(=O)c2cc(Br)cc3c2N(C(=O)C2CC2)CC3)CC1	-19%	-12%	?	0%	-4%	19
CN(CCSc1ccccc1)C(=O)C1CC(=O)N(Cc2ccncc2)C1 (stereo not given)	-24%	·	·	·	·	·
Cc1ccc(C(=O)N2CCCC3(COc4ccccc4C(=O)N3)C2)cc1 (stereo not given)	17%[176 µM]	·	·	·	·	·
c1ccc(Cn2c(CNc3nc4ccccc4n3CCN3CCCCC3)nc3ccccc32)cc1	-26%	?	?	23µM*	21µM*	-51*
COC(=O)c1ccccc1N=Nc1c(N)[nH][nH]c1=O	-6%	?	?	-9%	2%	-15
O=C(COc1ccc([N+](=O)[O-])cc1)Nc1ccc(CN2CCOCC2)cc1	1%	21µM*	?	0%	0%	11
C[C@H](c1ccccc1)N1C[C@@H](COCc2ccccc2)Oc2cccc(N3CCCCC3)c2S1(=O)=O	-27%	·	·	·	·	·
COc1ccc(C(=O)N2C(C(=O)N3CCCC3)COC23CCN(C(=O)c2cccc(C)c2)CC3)cc1 (stereo not given)	17%	·	·	·	·	·
CCCCN(C)C(=O)C1CCN(Cc2cccc(OCc3ccccc3)c2)CC1	5.6µM*	?	?	-5%	-17%	?
c1ccc(CNc2nc(-c3cccnc3)nc3ccccc23)cc1	?	?	?	8%	-1%	-11
CC(C)C[C@@H](CO)N(Cc1ccccc1)S(=O)(=O)N(Cc1ccccc1)[C@@H](CO)CC(C)C	·	18µM*	16µM*!	?	?	-63*
Cc1c(Cl)cccc1Nc1ccccc1C(=O)O	-12%	?	?	-12%	7%	23
